Experimental data as given in PubChem BioAssay.
Calls of active or inactive are those of the source.

Experiments:
[1] = A549 cell viability effects, profiling panel, calcein-AM fluorescence, 48 h, basal (AID 1162); conditions: higher = more signal; note: test concentration not given here
[2] = adipocyte viability effects, profiling panel, cell-based, 3T3-L1 adipocytes, calcein-AM fluorescence, 48 h, basal (AID 1163); conditions: 3T3-L1 adipocytes viability, higher = more signal; note: test concentration not given here
[3] = HepG2 cell viability effects, profiling panel, calcein-AM fluorescence, 48 h, basal (AID 1164); conditions: higher = more signal; note: test concentration not given here
[4] = MM1S cell viability effects, profiling panel, calcein-AM fluorescence, 48 h, basal (AID 1165); conditions: higher = more signal;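 note: viability of MM1S multiple myeloma cells under basal unstimulated conditions; test concentration not given here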
[5] = basal RPMI8226 viability, no added stimulus, profiling panel, cell-based, calcein-AM fluorescence, 48 h, PK04 Diversity Set (AID 1166); conditions: RPMI8226 myeloma viability, higher = more signal;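 note: cells grown under basal conditions without added stimulus; test concentration not given here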
[6] = basal HepG2 mitochondrial membrane potential changes, profiling panel, cell-based, JC-1 fluorescence, 24 h, 100 nL compound (AID 1167); conditions: higher = more signal; note: test concentration not given here
[7] = basal 3T3-L1 adipocyte mitochondrial potential changes, profiling panel, cell-based, JC-1 fluorescence, 3T3-L1 adipocytes, 24 h, 100 nL compound (AID 1168); conditions: JC-1 mitochondrial fluorescence, higher = more signal, called active from +8 up or from −8 down; note: test concentration not given here
[8] = basal RPMI8226 mitochondrial membrane potential changes, profiling panel, cell-based, JC-1 fluorescence, 24 h, 100 nL compound (AID 1169); conditions: RPMI8226 myeloma, JC-1 mitochondrial potential fluorescence, higher = more signal; note: test concentration not given here
[9] = basal MM1S mitochondrial membrane potential changes, profiling panel, cell-based, JC-1 fluorescence, 24 h, 100 nL compound (AID 1170); conditions: higher = more signal; note: test concentration not given here
[10] = A549 lung cancer cell viability effects, profiling panel, resazurin fluorescence, 24 h, PK04 Diversity Set (AID 1171); conditions: higher = more signal, called active from +8 up or from −8 down; note: test concentration not given here
[11] = HepG2 liver cancer cell viability effects, profiling panel, resazurin fluorescence, 24 h, PK04 Diversity Set (AID 1172); conditions: higher = more signal; note: test concentration not given here
[12] = basal S. cerevisiae growth modulation, no modifier, primary screen, OD600, strain BY4716, 24 h, basal condition (AID 1173); conditions: OD600, 24 h, higher = more signal, called active from +8 up or from −8 down
[13] = MM1S myeloma cell viability, profiling panel, resazurin fluorescence, basal, 24 h, PK04 Diversity Set (AID 1174); conditions: higher = more signal, called active from +8 up or from −8 down;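 note: MM1S multiple myeloma cell line; test concentration not given here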
[14] = biological target: Dihydroorotate dehydrogenase (quinone), mitochondrial (Plasmodium falciparum (isolate 3D7)) (UniProt Q08210); assay: PfDHODH enzyme inhibitors, primary screen, biochemical, C-terminal His tag, absorbance 600 nm (AID 1175); conditions: DCIP absorbance 600 nm, higher = more signal, called active from +8 up or from −8 down;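 note: recombinant parasite enzyme with a five histidine tag at its C terminus; test concentration not given here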
[15] = S. cerevisiae RM11-1a growth modifiers, primary screen, strain RM11-1a, OD600, basal, 24 h (AID 1177); conditions: OD600, 24 h, higher = more signal, called active from +8 up or from −8 down;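 note: cultures grown under basal conditions with no added stressor; test concentration not given here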
[16] = E. coli acrAB mutant growth effects, primary screen, E. coli filamentation inducers, strain DRC39, OD650, 24 h (AID 1178); conditions: higher = more signal, called active from +8 up or from −8 down;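 note: growth measured as culture turbidity by optical density at 650 nm; test concentration not given here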
[17] = E. coli acrAB mutant growth effects, primary screen, E. coli filamentation inducers, strain DRC39, OD650, 48 h (AID 1179);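 note: screen aims at cell division blockers that make cells filament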; conditions: E. coli DRC39 delta-acrAB growth, higher = more signal, called active from +8 up or from −8 down
[18] = RPMI8226 myeloma cell viability, profiling panel, resazurin fluorescence, basal, 24 h, PK04 Diversity Set (AID 1180); conditions: higher = more signal;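 note: RPMI8826 multiple myeloma cell line at 5000 cells per well; test concentration not given here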
[19] = biological target: E3 ubiquitin-protein ligase XIAP (Homo sapiens) (UniProt P98170); assay: XIAP binders, primary screen, biophysical, small-molecule microarray, fluorescence 635 nm (AID 1181); conditions: small-molecule microarray binding, higher = more signal;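 note: score merges 667 nm emission and signal to noise over triplicate slides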
Sequence of E3 ubiquitin-protein ligase XIAP (Homo sapiens) (P98170 whole entry, looked up): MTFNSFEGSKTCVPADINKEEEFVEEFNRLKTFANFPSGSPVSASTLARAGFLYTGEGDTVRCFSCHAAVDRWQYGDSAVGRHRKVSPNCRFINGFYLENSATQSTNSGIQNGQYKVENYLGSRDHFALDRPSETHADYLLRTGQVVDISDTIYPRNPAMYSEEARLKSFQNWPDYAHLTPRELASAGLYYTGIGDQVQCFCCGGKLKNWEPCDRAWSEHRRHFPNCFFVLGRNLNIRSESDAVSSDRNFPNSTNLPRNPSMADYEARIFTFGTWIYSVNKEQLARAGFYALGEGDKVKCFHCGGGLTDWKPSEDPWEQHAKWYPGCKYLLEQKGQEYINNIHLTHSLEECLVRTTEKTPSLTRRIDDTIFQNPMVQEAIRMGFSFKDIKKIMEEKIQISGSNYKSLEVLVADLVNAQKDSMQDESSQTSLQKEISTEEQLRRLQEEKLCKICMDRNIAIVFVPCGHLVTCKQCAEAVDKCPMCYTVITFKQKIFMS

Sequence of Dihydroorotate dehydrogenase (quinone), mitochondrial (Plasmodium falciparum (isolate 3D7)) (Q08210 whole entry, looked up): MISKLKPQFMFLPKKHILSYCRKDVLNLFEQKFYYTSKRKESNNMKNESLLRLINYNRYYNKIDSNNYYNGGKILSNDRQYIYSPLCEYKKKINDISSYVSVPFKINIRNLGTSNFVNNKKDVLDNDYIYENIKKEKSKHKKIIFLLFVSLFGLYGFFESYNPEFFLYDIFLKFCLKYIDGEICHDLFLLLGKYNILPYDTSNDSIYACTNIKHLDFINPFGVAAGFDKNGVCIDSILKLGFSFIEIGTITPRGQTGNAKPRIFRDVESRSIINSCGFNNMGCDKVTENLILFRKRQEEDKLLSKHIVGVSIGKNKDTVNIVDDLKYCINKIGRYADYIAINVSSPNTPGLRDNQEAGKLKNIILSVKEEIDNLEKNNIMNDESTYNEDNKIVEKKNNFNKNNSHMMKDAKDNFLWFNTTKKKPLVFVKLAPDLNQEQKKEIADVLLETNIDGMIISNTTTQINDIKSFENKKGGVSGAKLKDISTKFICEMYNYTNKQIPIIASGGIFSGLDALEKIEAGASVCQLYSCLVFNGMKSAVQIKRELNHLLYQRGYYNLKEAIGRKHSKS

Structure (SMILES)	z-score [1]	z-score [2]	z-score [3]	z-score [4]	z-score [5]	z-score [6]	z-score [7]	z-score [8]	z-score [9]	z-score [10]	z-score [11]	z-score [12]	z-score [13]	composite z-score [14]	z-score [15]	z-score [16]	z-score [17]	z-score [18]	composite z-score [19]
C=CC(=O)O[C@@H](Cc1ccccc1)[C@H]1C2C=CCCC=C2CN1Cc1cccc(Cl)c1 (stereo partly specified)	1.07	0.392	0.216	-3.14	-2.84	0.687	0.0156 (inactive)	-0.233	0.453	1.11 (inactive)	1.36	-2.29 (inactive)	0.399 (inactive)	0.566 (inactive)	-0.718 (inactive)	2.63 (inactive)	0.338 (inactive)	1.26	0.348
O=C(NCc1ccccc1)[C@@]1(CCS(=O)(=O)c2ccccc2)COC(c2ccc(OCCCO)cc2)=N1	1.29	0.897	-0.0721	-2.26	-0.256	1.61	1.11 (inactive)	-0.263	-0.944	-0.335 (inactive)	0.929	0.0648 (inactive)	-0.12 (inactive)	-0.297 (inactive)	1.52 (inactive)	2.95 (inactive)	1.9 (inactive)	-0.0092	0.272
O=C(O)[C@@H]1Cc2c([nH]c3ccccc23)[C@@H](c2ccccc2)N1	0.0265	1.21	-0.55	0.424	0.519	0.516	-0.284 (inactive)	-0.122	0.0857	0.216 (inactive)	0.326	-0.949 (inactive)	1.14 (inactive)	-0.36 (inactive)	-0.19 (inactive)	-0.266 (inactive)	0.0747 (inactive)	0.724	-0.127
CN1C2C=C(c3ccc(CO)cc3)C(C3C(=O)N(C(N)=O)C(=O)C32)C1c1cccs1 (stereo unspecified)	0.555	1.64	-0.542	0.31	1.07	0.171	0.497 (inactive)	-0.21	0.491	0.567 (inactive)	0.935	-1.28 (inactive)	1.05 (inactive)	0.683 (inactive)	1.19 (inactive)	1.09 (inactive)	0.798 (inactive)	0.898	-0.337
COc1cc2c(cc1OC)CN(C(=O)[C@@H]1[C@H]3C(=O)O[C@H](c4ccccc4)[C@H](c4ccccc4)N3[C@H](c3ccccc3OCCO)[C@@]13C(=O)Nc1ccccc13)CC2	-0.225	1.85	-0.174	-0.998	-0.622	0.648	3.09 (inactive)	-0.509	0.0343	0.872 (inactive)	0.193	1.34 (inactive)	0.255 (inactive)	-0.495 (inactive)	3.1 (inactive)	0.392 (inactive)	0.952 (inactive)	0.105	-0.127
C[C@@H]1CC[C@H]2C(=O)N3[C@@H](CC[C@@H](C)[C@@H]3c3cccc(N4CCOCC4)c3)C(=O)N2[C@H]1c1cccc(Br)c1	1.56	1.4	0.273	-0.775	-1.3	3.04	0.37 (inactive)	-0.779	0.521	1.36 (inactive)	1.05	-1.89 (inactive)	0.328 (inactive)	-0.0779 (inactive)	-0.123 (inactive)	0.401 (inactive)	0.238 (inactive)	1.37	-0.111
C=CCC(OC(C)=O)[C@@H]1[C@@H](N(Cc2ccc(-c3ccccc3)cc2)C(=O)c2ccc(C)cc2)c2cc(OCCCO)ccc2N1C(=O)c1ccc(-c2ccccc2)cc1 (stereo partly specified)	3.37	0.626	1.87	-0.732	0.887	4.05	1 (inactive)	-0.454	1.22	2.47 (inactive)	2.15	-1.71 (inactive)	1.55 (inactive)	-1.08 (inactive)	-3.45 (inactive)	2.05 (inactive)	1.27 (inactive)	1.51	-0.467
COCCOC(=O)N1C(=O)[C@@]2(c3cc(C#CCNC(N)=O)ccc31)[C@H](c1ccc(OCCO)cc1)N1[C@H](c3ccccc3)[C@H](c3ccccc3)OC(=O)[C@H]1[C@@H]2C(=O)Nc1nc2ccccc2s1	0.556	1.49	-0.801	-0.139	-0.138	-3.18	2.96 (inactive)	-0.964	-1.56	0.708 (inactive)	-0.265	0.846 (inactive)	1.48 (inactive)	0.665 (inactive)	2.46 (inactive)	0.24 (inactive)	0.782 (inactive)	1.3	0.0472
COc1ccc([Si](C)(C)[C@H]2[C@H](CCO)O[C@@]3(C(=O)N(Cc4ccccc4)c4ccc(N5C(=O)c6cccc7cccc5c67)cc43)[C@@H]2C)cc1	0.318	0.535	-2.11	-1.02	-3.03	1.63	2.08 (inactive)	-0.815	-0.923	-1.46 (inactive)	0.175	0.432 (inactive)	-2.33 (inactive)	0.386 (inactive)	4.08 (inactive)	2.4 (inactive)	2.17 (inactive)	-2.04	-0.0473
CO[C@H]1O[C@H](CO)[C@@H](OC(=O)Nc2ccc(Oc3ccccc3)cc2)[C@H](OC(=O)Nc2ccccc2-c2ccccc2)[C@H]1OC(=O)Nc1ccccc1-c1ccccc1	-4.22	1.59	-4.47	-3.39	-4.01	-1.37	1.64 (inactive)	-0.646	-1.81	-4.85 (inactive)	-2.96	1.94 (inactive)	-3.97 (inactive)	-0.326 (inactive)	4.09 (inactive)	0.275 (inactive)	-0.534 (inactive)	-2.5	0.344
Cc1ccc(S[C@]2(C(=O)O)CC(=O)N(Cc3ccccc3)[C@@H]2c2ccc(CO)cc2)cc1	0.633	-0.671	-0.18	-0.476	0.607	0.536	0.923 (inactive)	0.118	-0.418	0.477 (inactive)	1.06	-3.67 (inactive)	1.6 (inactive)	-0.891 (inactive)	-1.14 (inactive)	0.537 (inactive)	0.612 (inactive)	0.512	0.123
O=C1OCC=C[C@H]2OC34C=CCN(Cc5ccccc5)C(=O)[C@H]3N(CCCCCO)C(=O)[C@@H]4[C@@H]12 (stereo partly specified)	0.16	2.65	-0.566	-0.231	-0.166	0.00385	1.45 (inactive)	1.27	1.72	-0.208 (inactive)	-0.399	-0.693 (inactive)	0.238 (inactive)	-0.0022 (inactive)	-0.512 (inactive)	1.77 (inactive)	1.22 (inactive)	0.58	0.101
C=CCc1cccc([C@H]2N[C@H](C(=O)O)CC[C@@H]2C)c1	0.382	0.624	-0.484	-0.543	0.665	0.489	-0.0728 (inactive)	0.602	0.345	0.553 (inactive)	0.615	0.182 (inactive)	0.948 (inactive)	1.09 (inactive)	1.14 (inactive)	0.0903 (inactive)	0.129 (inactive)	1.02	-0.0476
CC(C)(C)OC(=O)CC[C@@]1(C(=O)NCc2ccccc2)N=C(c2ccc(OCCCO)cc2)O[C@@H]1c1ccccc1	-0.595	1.16	-0.907	-2.37	-3.23	1.9	4.19 (inactive)	-0.791	-0.552	-2.88 (inactive)	-0.956	-0.454 (inactive)	-1.49 (inactive)	-0.362 (inactive)	-0.801 (inactive)	2.23 (inactive)	1.5 (inactive)	-1.76	0.174
C=CCOC(=O)[C@@H]1[C@H]2C(=O)O[C@H](c3ccccc3)[C@H](c3ccccc3)N2[C@H](c2ccc(OCCOC(=O)[C@H]3C[C@H]4C(=O)N5CCC[C@H]5C(=O)N4[C@H]3c3ccc(O)cc3)cc2)[C@@]12C(=O)Nc1ccccc12	0.17	1.25	-1.06	-0.222	-0.931	-1.16	0.597 (inactive)	-0.674	-0.393	-0.0653 (inactive)	-0.379	-0.117 (inactive)	0.201 (inactive)	0.0956 (inactive)	0.256 (inactive)	0.197 (inactive)	-0.148 (inactive)	1.03	-0.217
CC(C)[Si](OCCCNS(=O)(=O)c1ccc(Br)cc1)(C(C)C)C(C)C	0.0609	0.279	-2.5	-3.23	-4.09	-3.5	2.29 (inactive)	-0.218	0.727	-0.116 (inactive)	1.49	-1.79 (inactive)	0.766 (inactive)	0.0026 (inactive)	-2.85 (inactive)	2.79 (inactive)	2.3 (inactive)	-1.26	-0.18
COCCCNC(=O)[C@@]1(Sc2ccc(C)cc2)CC(=O)N(Cc2cc(C(F)(F)F)cc(C(F)(F)F)c2)[C@@H]1c1ccc(CO)cc1I	0.697	1.34	-0.632	-2.24	-2.34	0.0901	0.135 (inactive)	-0.00613	-0.315	0.555 (inactive)	-0.125	-3.95 (inactive)	-2.01 (inactive)	-0.625 (inactive)	-2.16 (inactive)	0.818 (inactive)	0.328 (inactive)	-1.2	0.0425
CN(C)CCCC[C@@H]1NC(=O)[C@@H]2C[C@H](C(=O)NCCCCCNC(=O)CS)[C@H](c3ccc(O)cc3)N2C1=O	0.748	0.387	-1.02	-0.0855	0.262	1.61	0.642 (inactive)	-0.238	0.422	-0.207 (inactive)	-0.23	-0.312 (inactive)	1.01 (inactive)	-1.38 (inactive)	-1.13 (inactive)	0.964 (inactive)	0.809 (inactive)	0.975	0.104
C=CCC1=C[C@H]2[C@H]([C@@H]3C=C[C@]2(CC=C)C(=O)[C@]32CO2)[C@@]2(CO2)C1=O	-0.135	0.916	-0.732	-3.16	-2.93	0.896	1.54 (inactive)	-0.201	-2.08	-1.33 (inactive)	0.177	-15.3 (active)	-1.92 (inactive)	-0.491 (inactive)	-0.763 (inactive)	2.57 (inactive)	1.51 (inactive)	-1.12	0.147
